# Screening data from PubChem.
# USP8 inh = blocks human USP8 ubiquitin-rhodamine cleavage; purified USP8, Ub-rhodamine cleavage fluorescence, 30 min; inhibition, % at 20 µM; hit rate 4.2% among 47,000
# USP30 inh = human USP30 deubiquitinase inhibition; Q70CQ3; purified USP30, Ub-rhodamine cleavage fluorescence; inhibition, % at 25 µM; hit rate 5.3% among 47,000; AID 1645860
# USP28 inh = blocks human USP28 ubiquitin-rhodamine cleavage. Q96RU2. purified USP28, Ub-rhodamine cleavage fluorescence, 30 min. inhibition, % at 25 µM. hit rate 3% among 47,000. AID 1645857
# Target sequence (Q96RU2 whole entry, looked up): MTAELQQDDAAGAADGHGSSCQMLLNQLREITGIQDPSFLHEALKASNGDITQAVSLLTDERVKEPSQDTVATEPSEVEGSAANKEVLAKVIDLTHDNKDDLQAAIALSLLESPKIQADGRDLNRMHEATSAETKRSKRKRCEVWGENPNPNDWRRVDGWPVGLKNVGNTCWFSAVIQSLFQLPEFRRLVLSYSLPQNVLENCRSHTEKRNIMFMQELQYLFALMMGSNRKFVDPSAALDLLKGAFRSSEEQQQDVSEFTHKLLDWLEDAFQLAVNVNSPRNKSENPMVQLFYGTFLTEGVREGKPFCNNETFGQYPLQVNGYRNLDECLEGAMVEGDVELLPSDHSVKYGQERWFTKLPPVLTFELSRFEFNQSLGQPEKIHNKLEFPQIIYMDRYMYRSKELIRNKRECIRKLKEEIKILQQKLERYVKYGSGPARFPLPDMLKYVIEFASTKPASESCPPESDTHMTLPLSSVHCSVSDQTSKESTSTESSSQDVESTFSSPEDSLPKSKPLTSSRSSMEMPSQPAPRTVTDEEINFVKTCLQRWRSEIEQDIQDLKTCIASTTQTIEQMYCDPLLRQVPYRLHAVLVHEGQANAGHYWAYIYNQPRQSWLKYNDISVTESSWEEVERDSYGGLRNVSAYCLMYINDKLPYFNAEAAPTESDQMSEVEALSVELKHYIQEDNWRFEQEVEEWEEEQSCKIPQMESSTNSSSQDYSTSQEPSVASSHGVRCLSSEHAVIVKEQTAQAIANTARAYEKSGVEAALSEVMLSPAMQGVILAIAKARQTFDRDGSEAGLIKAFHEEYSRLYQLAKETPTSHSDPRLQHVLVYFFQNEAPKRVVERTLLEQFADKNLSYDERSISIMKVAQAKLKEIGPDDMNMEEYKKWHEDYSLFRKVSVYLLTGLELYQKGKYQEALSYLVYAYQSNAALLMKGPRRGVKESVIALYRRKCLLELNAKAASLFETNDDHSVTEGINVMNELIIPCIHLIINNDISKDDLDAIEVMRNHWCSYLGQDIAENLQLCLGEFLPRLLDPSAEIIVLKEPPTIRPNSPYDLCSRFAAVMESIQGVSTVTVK
# OTUD3 block = human OTUD3 deubiquitinase inhibition | purified OTUD3, Ub-rhodamine fluorescence, 2 h | inhibition, % at 25 µM | hit rate 0.7% among 47,000
# USP17 inh = human USP17-like deubiquitinase inhibition. hit rate 6.5% among 47,000. A8MUK1. inhibition, % at 50 µM. purified USP17, Ub-rhodamine cleavage fluorescence, 3 h
# Active calls of the source: *; . = not tested or not shown. Compounds with a hit are over-represented: about 13% of the library has one in this group of screens. Rule as the data show it: active = inhibition above about 30%; inactive = the rest.
SMILES,USP8 inh,USP30 inh,USP28 inh,OTUD3 block,USP17 inh
COc1cc2cc(Oc3ccc4ccc(=O)oc4c3)c(=O)oc2cc1O,1.7,34.2*,7.3,-0.2,-4.3
Cc1ccc(NCc2cc(=O)n3cc(C)ccc3n2)c(C)c1,5.8,-113.0,-11.9,-11.6,-3.1
CCC1(C)Cc2c(sc3nc(SCC(=O)Nc4ccc(C(C)=O)cc4)nc(N)c23)CO1 (configuration not stated),-0.7,-1.6,4.5,4.5,63.2*
O=C(Cc1coc2cc3c(cc12)CCC3)NC(Cc1ccccc1)c1nc2ccccc2[nH]1 (configuration not stated),65.6*,-7.8,-10.9,-1.2,47.4*
Cc1nnc(NC(=O)C2CCN(c3ccc(S(N)(=O)=O)cc3[N+](=O)[O-])CC2)o1,19.1,28.8,66.1*,66.8*,72.8*
COCC(=O)N1CCCC1c1ccnc(Nc2ccccn2)n1 (configuration not stated),-3.6,-0.3,-7.5,-0.6,-2.9
COc1ccc(NC(=O)c2nnn(-c3ccc(F)cc3)c2C)cc1,14.6,2.3,18.4,5.1,48.0*
O=C(Nc1sc2c(c1-c1nc3ccccc3[nH]1)CCCC2)C1CC(=O)N(Cc2ccccc2)C1 (configuration not stated),-40.9,-73.1,-13.5,-15.9,38.5*
COc1ccc2oc(=O)c(S(=O)(=O)N3CCCC3)cc2c1,-0.5,9.8,2.8,1.7,14.9
CC1Cc2ccccc2N1C(=O)Cn1c(CC(=O)N2CCCC2)nc2ccccc21 (configuration not stated),-10.9,2.4,-8.9,-1.0,-15.5
CC1=C(CO)C(=O)O[C@@H]([C@@H](C)[C@H]2CC[C@H]3[C@@H]4C[C@H]5O[C@]56[C@@H](O)C=CC(=O)[C@]6(C)[C@H]4CC[C@]23C)C1,8.9,83.0*,44.2*,4.7,72.1*
COC(=O)c1cn(CC(=O)N2CCCc3ccccc32)c2ccccc12,8.6,17.4,11.9,16.4,40.7*
COc1ccc(CCN(C(=O)c2ccco2)C(C(=O)NC2CCCC2)c2ccc(Cl)cc2)cc1OC (configuration not stated),-7.7,-6.5,-7.0,4.5,-1.9
CC1=C(C(=O)N2CCCCC2)C(c2ccc(Br)cc2)n2ncnc2N1 (configuration not stated),-68.7,-2.3,46.8*,1.7,.
Cc1cccc(C)c1NC(=O)Cn1c(=O)n(CCCCC(=O)NCc2ccc3c(c2)OCO3)c(=O)c2ccccc21,68.9*,66.8*,32.1*,18.3,32.6*
COc1ccc(-n2nnc(C(=O)Nc3ccc(F)cc3F)c2C)cc1,-5.0,13.4,-1.4,-0.9,27.4
COc1ccc(C)cc1NC(=O)CSc1nc(C)nc2c1oc1ccccc12,-14.3,28.5,9.5,12.9,51.5*
Cc1ccc(C2CCCCCN2S(=O)(=O)c2cc(F)ccc2F)s1 (configuration not stated),15.3,8.4,3.0,15.6,14.9
COc1ccc(S(=O)(=O)N2CCC(c3c(C)[nH]c4ccccc34)CC2)cc1OC,-26.7,-247.2,-42.9,-44.6,-20.1
COCCNc1nc2c(-c3cccc(C(F)(F)F)c3)nnn2c2ccccc12,19.3,31.6*,11.3,12.8,13.3
Cc1ccc(C(=O)Nc2nc3n(n2)C(c2ccccc2)CC(=O)N3)cc1 (configuration not stated),15.0,10.3,-0.8,1.4,70.8*
Cc1ccc(Cn2nnc3c(=O)[nH]c(C4CCN(C(=O)c5cccc(F)c5)CC4)nc32)cc1,-9.9,-15.1,-20.2,-9.8,-12.0
CCC(C(=O)Nc1ncc2c(n1)CC(c1ccc(OC)cc1)CC2=O)c1ccccc1 (configuration not stated),3.7,13.4,5.4,5.4,6.8
Cc1ccc(C(=O)Nc2ncc3c(n2)CC(C)(C)CC3=O)cc1,12.2,37.3*,12.0,7.5,19.9
O=c1c2cc([N+](=O)[O-])ccc2nc(CN2CCN(CCO)CC2)n1-c1ccccc1F,-101.0,-6.4,-4.0,7.1,-3.8
SMILES,USP8 inh,USP30 inh,USP28 inh,OTUD3 block,USP17 inh
COc1ccccc1NS(=O)(=O)c1ccc2oc(SCC(=O)c3ccccc3)nc2c1,-27.6,3.3,64.4*,4.9,1.4
O=C(c1[nH]nc2c1COc1ccccc1-2)N1CCN(c2ncccn2)CC1,11.9,-57.1,-250.4,-7.6,-35.0
c1cncc(-c2nnc3sc(C4COc5ccccc5O4)nn23)c1 (configuration not stated),2.5,1.9,-2.1,-1.3,-6.4
CCc1nnc(NC(=O)C(NS(=O)(=O)c2ccc3c(c2)OCCO3)C(C)C)s1 (configuration not stated),2.5,5.6,26.1,8.8,6.5
Cc1cc(C)n2cc(-c3ccc4ccccc4c3)c(C#N)c2n1,-37.2,-8.8,1.3,10.8,-11.4
COc1ccc(C(=O)[C@H]2CCCN(C(=O)c3cc(C(C)(C)C)[nH]n3)C2)cc1,11.9,13.1,13.9,12.6,7.6
O=C(Nc1cc(F)c2nc(N3CCOCC3)ccc2c1)C1CCC1,77.6*,-39.6,-2.0,-7.7,42.2*
O=S1(=O)[C@@H]2CCN(Cc3cccnc3)CC[C@@H]2CN1CCc1ccccc1,-20.2,3.1,4.1,4.6,-1.3
Cc1ccc(S(=O)(=O)N2CCC3(CC2)NC(=O)c2ccccc2N3)c(C)c1,3.8,-5.3,3.3,1.5,61.5*
O=S(=O)(c1cn[nH]c1)N1CCCC1c1cccc(Cc2ccccc2)n1 (configuration not stated),18.0,27.0,24.7,7.0,14.9
CC(=O)Nc1ccc(Sc2ccc(C)cc2)cc1,-46.8,-25.6,7.4,-7.4,-7.4
CCN1CCN(c2oc(-c3ccc(COc4ccccc4)o3)nc2C#N)CC1,-3.0,10.7,7.8,6.1,3.4
Cc1ccc(-c2cc(-c3ccc(F)cc3)[nH]c(=O)c2C#N)cc1,8.6,.,.,-1.7,67.3*
CC(=O)c1ccc(NC(=O)CSc2nc3nc(C)ccc3o2)cc1,-58.2,-16.0,-7.1,-2.3,46.2*
Cn1c(C(=O)O)c(CNCCC2=CCCCC2)c2ccccc21,-2.2,-14.4,-19.8,-2.4,-17.3
O=C(C1c2ccccc2C(=O)N(C2CCCC2)C12CCCCC2)N1CCOCC1 (configuration not stated),12.4,5.4,1.8,-2.0,3.5
COc1ccc(NC(=O)c2cccc(-c3nc(-c4ccccc4)no3)c2)c(OC)c1,23.4,3.2,-5.5,4.0,.
COc1ccc(CCNC(=O)Cn2c(=O)n(CCCCC(=O)NCc3ccc4c(c3)OCO4)c(=O)c3ccccc32)cc1OC,-3.4,21.5,-0.2,0.2,27.8
Cc1ccsc1CNC(=O)Nc1ccc(C(F)(F)F)cc1,24.1,26.7,16.2,9.0,43.2*
O=C(OCc1ccc([N+](=O)[O-])cc1)C1CCN(S(=O)(=O)c2cccc3cccnc23)CC1,-33.2,43.6*,28.5,18.0,3.2
